Data reported in PubChem BioAssay.
Calls of active or inactive are those of the source. Unless noted, how the calls were made is not given here.

Key:
[1] = test system: Wnt5a (protein binding on small-molecule microarray); experiment: Wnt5a binders on small-molecule microarray, primary screen, biophysical, 635/667 nm fluorescence (AID 1142); settings: 635 nm fluorescence, higher = more signal;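 further: fluorescence read at 667 nm with signal to noise per printed feature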
[2] = cell viability in Huh7 cells, primary screen, cytotoxicity control for HCV replication inhibitor project, CellTiter-Glo luminescence, basal, 48 h (AID 1143); settings: Huh7 HCV replicon, higher = more signal, called active from +8 up or from −8 down;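 further: Huh7 hepatoma cells carrying a hepatitis C replication reporter with no stimulus; test concentration not given here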
[3] = P. aeruginosa biofilm formation inhibitors, primary screen, PAO1 strain, BacTiter-Glo luminescence, LB-PBS (AID 1144); settings: 12 h, higher = more signal
[4] = CREB reporter modulators without forskolin, primary screen, cell-based, PC12, CRE-LacZ reporter, unstimulated (AID 1145); settings: no forskolin, luminescence, 4.5 h, higher = more signal, called active from +8 up or from −8 down
[5] = CREB reporter modulators under forskolin, primary screen, cell-based, PC12, CRE-LacZ reporter, forskolin-stimulated (AID 1146); settings: luminescence, 4.5 h, higher = more signal, called active from +8 up or from −8 down;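 further: PC12 cells with 6xCRE LacZ reporter stimulated by forskolin 10 µM; beta-galactosidase reporter signal reflecting CREB driven transcription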
[6] = target: Streptavidin (Streptomyces avidinii) (UniProt P22629); experiment: streptavidin binders on small-molecule microarray, primary screen, artefact control for SMM compound annotation, biophysical, 635/667 nm fluorescence (AID 1147); settings: streptavidin binding, higher = more signal;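 further: signal reflects streptavidin binding to arrayed compounds as a control protein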
Streptavidin (Streptomyces avidinii), sequence (P22629 whole entry, looked up): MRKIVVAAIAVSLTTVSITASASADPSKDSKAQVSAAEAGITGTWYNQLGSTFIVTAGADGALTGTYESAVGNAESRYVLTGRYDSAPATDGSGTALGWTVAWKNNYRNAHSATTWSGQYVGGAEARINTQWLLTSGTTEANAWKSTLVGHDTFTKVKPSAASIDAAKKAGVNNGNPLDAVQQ

[7] = small-molecule binders of probe aInhba, primary screen, biochemical, small-molecule microarray, 635/667 nm fluorescence (AID 1148); settings: higher = more signal;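 further: score merges 667nm spot fluorescence with signal-to-noise for antibody binding to printed compounds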
[8] = target: Torsin-1A (Homo sapiens) (UniProt O14656); experiment: torsin A binders from cell lysate, primary screen, small-molecule microarray, wild-type, 635/667 nm (AID 1149); settings: COS7 hTOR1A-WT lysate, 635 nm fluorescence, higher = more signal
Torsin-1A (Homo sapiens), sequence (O14656 whole entry, looked up): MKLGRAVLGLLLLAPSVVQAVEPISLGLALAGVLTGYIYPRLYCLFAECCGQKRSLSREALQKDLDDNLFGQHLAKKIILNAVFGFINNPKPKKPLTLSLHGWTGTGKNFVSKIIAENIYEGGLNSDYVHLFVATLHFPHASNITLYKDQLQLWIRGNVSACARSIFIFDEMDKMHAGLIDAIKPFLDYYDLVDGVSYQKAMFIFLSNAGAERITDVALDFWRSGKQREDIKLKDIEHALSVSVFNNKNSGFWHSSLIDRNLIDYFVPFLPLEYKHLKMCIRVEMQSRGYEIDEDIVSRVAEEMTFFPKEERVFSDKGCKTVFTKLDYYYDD

[9] = target: Torsin-1A (Homo sapiens) (UniProt O14656); experiment: small-molecule binders of mutant TOR1A in lysate, primary screen, cell lysate, small-molecule microarray, COS7 lysate, 635/667 nm fluorescence (AID 1150); settings: COS7 hTOR1A mutant lysate, 635 nm fluorescence, higher = more signal;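 further: score pools 667 nm emission and signal to noise measuring lysate protein binding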
[10] = test system: Sonic hedgehog protein (Shh); experiment: small-molecule binders of Shh protein, primary screen, biochemical, small-molecule microarray, 635/667 nm fluorescence (AID 1151); settings: small-molecule microarray binding, 635 nm fluorescence; higher = more signal;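 further: Shh protein binding to compounds spotted on small-molecule microarray slides; score combines spot fluorescence intensity with signal-to-noise across triplicate slides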
[11] = E. coli DRC41 culture turbidity changes, primary screen, E. coli filamentation inducer project, strain DRC41, OD650, 48 h (AID 1152);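 further: E. coli MC1000 strain DRC41 lacking acrAB efflux pump and sulA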; settings: E. coli DRC41 (acrAB sulA), higher = more signal, called active from +8 up or from −8 down
[12] = small-molecule binders of probe aLefty1, primary screen, biochemical, small-molecule microarray, 635/667 nm fluorescence (AID 1153); settings: higher = more signal;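 further: score merges spot fluorescence with signal-to-noise ratio from the scanned slide images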
[13] = PSAC antagonists in infected red cells, primary screen, cell-based, P. falciparum Indochina, OD700, 1 h (AID 1154); settings: P. falciparum Indochina infected RBC osmotic lysis, higher = more signal, called active from +8 up or from −8 down
[14] = PSAC antagonists in infected red cells, primary screen, cell-based, P. falciparum Indochina, OD700, 2 h (AID 1155);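 further: lysis reports solute entry through the parasite surface anion channel PSAC; channel blockers reduce lysis of infected cells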; settings: P. falciparum Indochina infected erythrocytes, osmotic lysis OD700; higher = more signal, called active from +8 up or from −8 down
[15] = osmotic lysis modulators in infected erythrocytes, primary screen, PSAC antagonist project, cell-based, P. falciparum Indochina, OD700, 3 h (AID 1156); settings: higher = more signal, called active from +8 up or from −8 down
[16] = PSAC antagonists in infected red cells, primary screen, cell-based, P. falciparum Indochina, OD700, 18 h (AID 1157); settings: P. falciparum Indochina infected erythrocytes, osmotic lysis OD700, 18 h; higher = more signal, called active from +8 up or from −8 down
[17] = modulators of S6 phosphorylation in cells, primary screen, cell-based, A549, cytoblot, luminescence, serum-stimulated (AID 1158); settings: A549 phospho-S6 cytoblot, 5 h, higher = more signal;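 further: serum-stimulated A549 lung adenocarcinoma cells; signal is phosphorylated S6 detected by cytoblot immunostaining with HRP secondary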
[18] = target: NADPH oxidase 2 (Homo sapiens) (UniProt P04839); experiment: NOX2-dependent H2O2 signal modulators, primary screen, NOX inhibitor project, cell-based, HEK293-NOX2, PMA-stimulated, Amplex Red fluorescence (AID 1159); settings: 45 min, higher = more signal, called active from +8 up or from −8 down; further: test concentration not given here
NADPH oxidase 2 (Homo sapiens), sequence (P04839 whole entry, looked up): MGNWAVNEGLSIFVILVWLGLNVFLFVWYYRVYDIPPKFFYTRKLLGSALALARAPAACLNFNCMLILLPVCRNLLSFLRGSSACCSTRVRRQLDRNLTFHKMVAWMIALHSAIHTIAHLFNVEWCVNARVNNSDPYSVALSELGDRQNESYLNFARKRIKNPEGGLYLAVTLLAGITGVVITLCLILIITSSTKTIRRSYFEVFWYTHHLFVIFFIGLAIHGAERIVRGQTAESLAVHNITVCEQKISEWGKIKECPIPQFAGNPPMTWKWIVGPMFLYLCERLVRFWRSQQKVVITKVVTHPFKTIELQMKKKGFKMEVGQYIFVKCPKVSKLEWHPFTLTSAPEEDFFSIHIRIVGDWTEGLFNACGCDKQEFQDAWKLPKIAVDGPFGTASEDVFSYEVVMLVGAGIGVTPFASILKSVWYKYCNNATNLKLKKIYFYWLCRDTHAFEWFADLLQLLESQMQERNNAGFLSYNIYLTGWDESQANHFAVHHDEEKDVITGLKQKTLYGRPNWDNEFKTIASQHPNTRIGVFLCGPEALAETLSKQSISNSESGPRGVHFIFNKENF

[19] = target: NADPH oxidase 4 (Homo sapiens) (UniProt Q9NPH5); experiment: NOX4-dependent H2O2 signal modulators, primary screen, NOX inhibitor project, cell-based, HEK293-NOX4, tetracycline-induced, Amplex Red fluorescence (AID 1160); settings: 45 min, higher = more signal, called active from +8 up or from −8 down
NADPH oxidase 4 (Homo sapiens), sequence (Q9NPH5 whole entry, looked up): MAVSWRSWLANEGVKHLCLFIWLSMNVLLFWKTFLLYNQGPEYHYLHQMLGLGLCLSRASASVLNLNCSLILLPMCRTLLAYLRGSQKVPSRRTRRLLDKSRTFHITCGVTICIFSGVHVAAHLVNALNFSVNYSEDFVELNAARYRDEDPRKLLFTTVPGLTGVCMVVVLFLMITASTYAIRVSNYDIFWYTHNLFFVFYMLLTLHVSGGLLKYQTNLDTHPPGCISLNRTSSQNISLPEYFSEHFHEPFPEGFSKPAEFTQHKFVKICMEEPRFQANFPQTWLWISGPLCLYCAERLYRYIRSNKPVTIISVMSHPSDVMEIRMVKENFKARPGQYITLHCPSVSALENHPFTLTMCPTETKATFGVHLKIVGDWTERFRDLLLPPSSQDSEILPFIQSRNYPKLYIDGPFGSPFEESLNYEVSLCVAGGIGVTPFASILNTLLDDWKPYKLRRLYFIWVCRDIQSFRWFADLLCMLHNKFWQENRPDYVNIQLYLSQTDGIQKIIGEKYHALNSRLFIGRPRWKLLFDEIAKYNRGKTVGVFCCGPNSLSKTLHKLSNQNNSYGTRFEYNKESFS

[20] = target: NADPH oxidase 5 (Homo sapiens) (UniProt Q96PH1); experiment: NOX5-dependent H2O2 signal modulators, primary screen, NOX inhibitor project, cell-based, HEK293-NOX5, Amplex Red fluorescence (AID 1161); settings: HEK293-NOX5, ionomycin, 45 min, higher = more signal
NADPH oxidase 5 (Homo sapiens), sequence (Q96PH1 whole entry, looked up): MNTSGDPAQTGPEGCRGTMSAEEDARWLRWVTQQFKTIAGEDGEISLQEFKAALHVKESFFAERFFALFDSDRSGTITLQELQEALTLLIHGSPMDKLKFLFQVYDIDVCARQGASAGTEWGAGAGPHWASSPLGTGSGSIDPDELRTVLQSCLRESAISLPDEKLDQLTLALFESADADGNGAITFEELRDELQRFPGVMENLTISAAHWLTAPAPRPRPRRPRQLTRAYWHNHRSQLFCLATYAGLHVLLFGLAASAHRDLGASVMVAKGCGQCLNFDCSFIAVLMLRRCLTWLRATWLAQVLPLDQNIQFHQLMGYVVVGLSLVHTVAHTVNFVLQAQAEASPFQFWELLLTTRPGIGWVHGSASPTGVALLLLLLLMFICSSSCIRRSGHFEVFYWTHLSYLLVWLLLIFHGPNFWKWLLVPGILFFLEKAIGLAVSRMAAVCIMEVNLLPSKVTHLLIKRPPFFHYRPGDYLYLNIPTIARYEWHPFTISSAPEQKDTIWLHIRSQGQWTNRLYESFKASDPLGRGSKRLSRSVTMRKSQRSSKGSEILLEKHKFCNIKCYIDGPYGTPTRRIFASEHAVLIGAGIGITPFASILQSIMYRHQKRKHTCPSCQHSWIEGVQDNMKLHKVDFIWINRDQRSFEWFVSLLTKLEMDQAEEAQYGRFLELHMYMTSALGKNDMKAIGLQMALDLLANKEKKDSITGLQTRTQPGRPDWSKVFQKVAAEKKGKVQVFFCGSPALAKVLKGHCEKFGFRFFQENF

SMILES | composite z-score [1] | z-score [2] | z-score [3] | z-score [4] | z-score [5] | composite z-score [6] | composite z-score [7] | composite z-score [8] | composite z-score [9] | composite z-score [10] | z-score [11] | composite z-score [12] | z-score [13] | z-score [14] | z-score [15] | z-score [16] | z-score [17] | z-score [18] | z-score [19] | z-score [20]
COc1ccc(CCNC(=O)[C@@]2(Sc3ccc(C)cc3)CC(=O)N(Cc3ccccc3C(F)(F)F)[C@@H]2c2ccc(CO)cc2I)cc1 | -0.0049 | -1.53 (inactive) | 1.02 (inactive) | 0.362 (inactive) | 2.7 (inactive) | -0.975 | 0.0714 | -1.13 | -0.702 | -0.649 | 0.729 (inactive) | 0.0701 | 7.89 (inactive) | 1.43 (inactive) | 0.932 (inactive) | 0.844 (inactive) | -0.513 | 0.933 (inactive) | -2.09 (inactive) | 0.713
CCCC[C@@H](O)C1=C(COc2ccccc2)C[C@H]2C(=O)N(Cc3ccccc3)C(=O)[C@H]2[C@H]1CO | -0.143 | -2.03 (inactive) | 0.436 (inactive) | 7.39 (inactive) | -0.695 (inactive) | -0.0098 | -0.239 | -0.152 | 0.107 | 0.491 | 0.232 (inactive) | -0.0564 | 13.9 (active) | 1.59 (inactive) | -1.11 (inactive) | 0.967 (inactive) | -0.326 | -0.77 (inactive) | -0.286 (inactive) | -0.695
O=C1OCCC=C[C@H]2OC34C=CCN(Cn5nnc6ccccc65)C(=O)[C@H]3N(CCCO)C(=O)[C@@H]4C12 (stereo not given in full) | -0.197 | -2.61 (inactive) | -0.413 (inactive) | -0.903 (inactive) | -0.242 (inactive) | -1.01 | -0.161 | -0.444 | -2.04 | -0.128 | 1.24 (inactive) | -0.321 | 0.502 (inactive) | -1.23 (inactive) | 1.65 (inactive) | -1.32 (inactive) | 0.601 | 0.813 (inactive) | -0.341 (inactive) | -1.35
COC(=O)[C@@]1(Cc2ccc(F)cc2)[C@H]2c3cc(C(=O)N(C)C)n(CCc4ccc(OC)c(Br)c4)c3C[C@H]2CN1C(=O)c1ccccc1 | 1.88 | -4.65 (inactive) | 0.167 (inactive) | 17.2 (active) | 124 (active) | 0.221 | 0.925 | 0.005 | 0.741 | -1.09 | -1.75 (inactive) | 1.32 | 1.89 (inactive) | -1.04 (inactive) | 0.746 (inactive) | -1.96 (inactive) | 1.24 | -3.62 (inactive) | -3.99 (inactive) | -4.26
CC(C)NC(=O)[C@@]1(C)c2ccccc2C(=O)N(Cc2ccc(OC(F)(F)F)cc2)[C@H]1c1ccc(CO)cc1 | -0.766 | -1.98 (inactive) | -0.539 (inactive) | -0.411 (inactive) | -1.48 (inactive) | -0.933 | -0.183 | -2.23 | 0.492 | -0.354 | -0.362 (inactive) | 0.0004 | 2.96 (inactive) | 0.857 (inactive) | 1.89 (inactive) | 0.254 (inactive) | 0.0795 | 0.415 (inactive) | -0.667 (inactive) | 1.99
[N-]=[N+]=NCc1ccccc1[C@@H]1OC(c2ccc(OCCCO)cc2)=N[C@]1(CCS(=O)(=O)c1ccccc1)C(=O)O | 0.132 | 0.0514 (inactive) | -0.127 (inactive) | 1.06 (inactive) | -0.0084 (inactive) | 0.659 | -0.0589 | 0.134 | 1.09 | -1.42 | -0.0791 (inactive) | 0.186 | 18.8 (active) | 4.31 (inactive) | 0.296 (inactive) | 0.716 (inactive) | -0.0381 | 1.19 (inactive) | 1.33 (inactive) | 2.11
COCCOC(=O)N1C(=O)[C@@]2(c3cc(C#CCCO)ccc31)[C@H](C(=O)Nc1nc3ccccc3s1)[C@H]1C(=O)O[C@H](c3ccccc3)[C@H](c3ccccc3)N1[C@@H]2c1ccc(O)cc1 | 0.73 | -1.16 (inactive) | 0.263 (inactive) | -0.168 (inactive) | 2.14 (inactive) | 0.809 | 0.279 | 0.772 | 0.833 | 1.06 | 0.0106 (inactive) | 0.126 | 1.41 (inactive) | 0.523 (inactive) | 1 (inactive) | 0.417 (inactive) | 0.0869 | 1.43 (inactive) | 0.0581 (inactive) | 0.329
COc1ccc(C(=O)Nc2ccc(CN3C(=O)[C@]4(O[C@H](CC(=O)N5Cc6ccccc6C[C@H]5CO)[C@@H]([Si](C)(C)c5ccc(OC)cc5)[C@@H]4C)c4ccccc43)cc2)cc1 | 0.307 | -3.81 (inactive) | 0.556 (inactive) | -0.011 (inactive) | -0.6 (inactive) | 0.134 | -0.132 | 0.851 | 0.93 | 2.04 | -0.298 (inactive) | 0.0004 | 3.15 (inactive) | 1.5 (inactive) | 1.15 (inactive) | 0.941 (inactive) | 0.383 | 0.545 (inactive) | -0.307 (inactive) | 2.12
C=CC[C@@]1(C(=O)NCCCOC)N=C(c2ccc(OCCCO)cc2)O[C@@H]1c1ccccc1N=[N+]=[N-] | 0.452 | -2.67 (inactive) | -1.75 (inactive) | -0.711 (inactive) | -0.66 (inactive) | 0.77 | 0.0713 | -0.668 | -0.112 | -0.388 | 1.37 (inactive) | 0.545 | 30.7 (active) | 29.4 (active) | 1.93 (inactive) | 2.16 (inactive) | -0.217 | -3.32 (inactive) | -0.66 (inactive) | -1.64
